This note sets out measurements from PubChem BioAssay (NCATS).

The target of assay [1] is Cellular tumor antigen p53 (Homo sapiens) (UniProt P04637). The assay is described as follows: Primary qHTS for small molecule compounds that upregulate eGFP-tagged delta133p53alpha (in N-terminal) cells. (AID 2060322). Also: nearly all actives have a fitted effect of over 75% in size. Also: potency is read from the fitted curve at half-maximal effect.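 As to activation: cells pre-induced with doxycycline then dosed without doxycycline; series mostly up to about 56 µM; 0% = DMSO vehicle and 100% = reference activator.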 Particulars: NCI-H358 eGFP-delta133p53alpha fluorescence, 24 h; activation: active compounds read high. In a few lines: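 NCI-H358 cells pre-induced 24 h with 10 ng/ml doxycycline for eGFP-delta133p53alpha, plated dox-free and exposed 24 h at 37C to titrated compounds. Fixed, Hoechst-stained; gated GFP peak intensity by laser scanning cytometry, normalized to DMSO (0%) and 57.5 uM 5-azacytidine (100%).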
Sequence of Cellular tumor antigen p53 (Homo sapiens) (P04637 whole entry, looked up): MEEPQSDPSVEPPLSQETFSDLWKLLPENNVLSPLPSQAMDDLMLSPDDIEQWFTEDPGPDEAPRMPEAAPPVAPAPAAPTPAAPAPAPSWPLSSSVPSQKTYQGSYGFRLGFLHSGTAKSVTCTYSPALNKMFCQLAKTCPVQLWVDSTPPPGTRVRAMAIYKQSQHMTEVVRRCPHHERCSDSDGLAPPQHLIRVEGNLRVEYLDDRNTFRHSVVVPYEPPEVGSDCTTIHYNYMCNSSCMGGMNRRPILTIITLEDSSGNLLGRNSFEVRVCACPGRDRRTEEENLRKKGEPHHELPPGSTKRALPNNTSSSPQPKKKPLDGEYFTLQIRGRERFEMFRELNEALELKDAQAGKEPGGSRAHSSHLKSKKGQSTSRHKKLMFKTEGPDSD
On the technique in general: qHTS replaces the single test concentration by a dilution series.

Assay [2] has as its target Aldehyde dehydrogenase, mitochondrial (Homo sapiens) (UniProt P05091). The assay is described as follows: qHTS for Inhibitors of the Aldehyde Dehydrogenase Family (ALDH2) Primary screen (AID 2061308).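 Also: plate controls were vehicle for no effect and reference inhibitor for full effect; nearly all actives have a fitted effect of over 55% in size.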
The target of assay [3] is Retinaldehyde dehydrogenase 3 (Homo sapiens) (UniProt P47895). The experiment in a line: qHTS for Inhibitors of the Aldehyde Dehydrogenase Family (ALDH1A3) Primary screen (AID 2061315).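 Also: plate controls were DMSO vehicle for no effect and reference inhibitor for full effect.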

Records with an inconclusive call do not appear. A number with no mark means an inactive call. The source made the active and inactive calls. Calls follow the shape of the dose curve; as a rule, active = well fitted curve in the direction sought with a large enough effect; inconclusive = small, poorly fitted or top-dose-only effect, or another doubt; inactive = no such curve, though single readings can be large; an effect the other way counts as inactive or inconclusive.

Turning to `C=C1C(=O)O[C@@H]2C[C@@]3(C)CCC[C@H](C)C3=C[C@H]12`, the Potency in assay [1] is 19 µM (active). Moreover, the Potency result in assay [2] and in assay [3] was “inactive” each time.

On to `CC12CCC3c4ccc(O)cc4CCC3C1CC(OC1OC(C(=O)O)C(O)C(O)C1O)C2O` (centres undefined), for which the activation in assay [1] was -10.3%. Also, the Potency entry in assay [2] and in assay [3] was “inactive” throughout.

Turning to H-DPPDPDRFYGMM-NH2, the activation in assay [1] is -11%. The Potency result in assay [2] and in assay [3] was “inactive” in each case.

Consider `CC(=O)OC1C(OC(=O)c2ccccc2)C2C(C)(C)CC(=O)CC2(C)C23CCC(C)(C2)C(O)CC13` (centres undefined), for which the activation in assay [1] was -22.3%. The Potency result in assay [2] and in assay [3] was “inactive” in each case.

`O=C(Nc1ccc(Cl)cc1F)c1ccccc1O`: in assay [1], the activation was 8.59%. The Potency entry in assay [2] and in assay [3] was “inactive” throughout.

As for `CCCN(CCc1ccsc1)C1CCc2c(O)cccc2C1` (centres undefined), the activation in assay [1] is 2.68%. Moreover, the Potency result in assay [2] and in assay [3] was “inactive” each time.

Turning to `C=C1CC23CC1CCC2C12OC(=O)C(C)(C(O)CC1O)C2C3C(=O)O` (centres undefined), in assay [1], the activation was -7.14%. In addition, the Potency result in assay [2] and in assay [3] was “inactive” in each case.

Take `CC(C)=CCC/C(C)=C/CO[C@@H]1O[C@H](CO[C@@H]2OC[C@](O)(CO)[C@H]2O)[C@@H](O)[C@H](O)[C@H]1O`: the activation in assay [1] is 2.29%. Moreover, the Potency entry in assay [2] and in assay [3] was “inactive” each time.

As for `CC1(C)CC[C@]2(C(=O)O)CC[C@]3(C)C(=CCC4[C@@]5(C)CCC(O[C@@H]6OC[C@H](O)[C@H](O)[C@H]6O[C@@H]6O[C@H](CO)[C@@H](O)[C@H](O)[C@H]6O)[C@@](C)(CO)C5CC[C@]43C)[C@@H]2C1` (some centres undefined), in assay [1], the activation is 14.3%. Moreover, the Potency result in assay [2] and in assay [3] was “inactive” in each case.

For `O=C(NCC(O)CO)c1ccncc1Nc1ccc(I)cc1F` (centres undefined), the activation in assay [1] was 19.6%. Moreover, the Potency entry in assay [2] and in assay [3] was “inactive” each time.

`CC1(C)C(=O)N2c3ccccc3[C@]3(CC(n4cnc5ccccc5c4=O)C(=O)O3)[C@H]2N1O` (some centres undefined): the activation in assay [1] was 1.53%. Further, the Potency entry in assay [2] and in assay [3] was “inactive” throughout.

On to `CC1C(=O)OCC2=CCN3CCC(OC(=O)C(C)(O)C1(C)O)C23` (centres undefined), for which the activation in assay [1] is -5.36%. The Potency result in assay [2] and in assay [3] was “inactive” in each case.

Take `C/C(=C\CC[C@H](CO)[C@@H]1CC[C@]2(C)C3=C(CC[C@@]12C)[C@@]1(C)CCC(=O)C(C)(C)C1CC3)C(=O)O` (some centres undefined): in assay [1], the activation is -4.58%. Besides, the Potency result in assay [2] and in assay [3] was “inactive” throughout.

As for `COC1C(CO)OC(n2cnc3c(=O)[nH]cnc32)C1O` (centres undefined), the activation in assay [1] was -12.2%. In addition, the Potency entry in assay [2] and in assay [3] was “inactive” each time.

Turning to `C[C@@H]1O[C@@H](O[C@@H]2[C@@H](O[C@@H]3O[C@@H](C)[C@H](O[C@@H]4OC[C@H](O)[C@H](O[C@@H]5OC[C@@H](O)[C@H](O)[C@H]5O)[C@H]4O)[C@@H](O[C@@H]4OC[C@](O)(CO)[C@H]4O)[C@H]3O)[C@H](OC(=O)[C@]34CCC(C)(C)C[C@H]3C3=CCC5[C@@]6(C)C[C@H](O)[C@H](O[C@@H]7O[C@H](CO[C@@H]8OC[C@H](O)[C@H](O)[C@H]8O)[C@@H](O)[C@H](O)[C@H]7O)C(C)(C)C6CC[C@@]5(C)[C@]3(C)C[C@H]4O)OC[C@H]2O)[C@H](O)[C@H](O)[C@H]1O` (some centres undefined), in assay [1], the activation was -8.4%. In addition, the results for the activity change, negative = inhibition in assay [2] and in assay [3] were 17% [at 11.2 µM] and 8.86% [at 11.2 µM], respectively.

As to `COC(=O)C(Cc1ccccc1)NC(=O)c1ccccc1` (centres undefined), the activation in assay [1] was 6.87%. In addition, the Potency result in assay [2] and in assay [3] was “inactive” throughout.

As for `CC(C)c1ccc2c(c1)C(=O)CC1[C@@](C)(C(=O)O)CCC[C@]21C` (some centres undefined), the activation in assay [1] was -2.68%. Besides, the Potency entry in assay [2] and in assay [3] was “inactive” throughout.

On to `C=C1CCC2[C@](C)(CCC[C@]2(C)C(=O)O)[C@H]1CC/C(C)=C/C(=O)OC` (some centres undefined), for which, in assay [1], the activation is 17.9%. Moreover, the Potency result in assay [2] and in assay [3] was “inactive” throughout.

Take `C=C(C(=O)OC)[C@]12O[C@@](C)(CC[C@@]3(O)/C(=C\C)C(=O)O[C@]3(C)C[C@@H]1OC(=O)C(CO)CN1CCCC1C(=O)O)CC2=O` (some centres undefined): the activation in assay [1] is -18.8%. Besides, the Potency entry in assay [2] and in assay [3] was “inactive” each time.

Consider `C/C=C/C=C/C1=C2C(=O)C3(C)C4C(C(=O)CC(O)/C=C/C)=C(O1)C1(C)C2C2(C)OC1(O)C4(C)OC23O` (centres undefined), for which the activation in assay [1] is -2.68%. In addition, the Potency result in assay [2] and in assay [3] was “inactive” each time.

For the compound `CC(C)=CC[C@H]1O[C@]2(O)C([C@H]3CCC4[C@@]5(C)CC[C@H](O[C@@H]6O[C@H](CO)[C@H](O)[C@H](O[C@@H]7O[C@H](CO)[C@@H](O)[C@H](O)[C@H]7O)[C@H]6O[C@@H]6O[C@@H](C)[C@H](O)[C@@H](O)[C@H]6O)C(C)(C)C5CC[C@@]4(C)[C@]3(C)[C@H]2O)[C@@]1(C)O` (some centres undefined), the activation in assay [1] was 17.6%. The Potency entry in assay [2] and in assay [3] was “inactive” each time.

Consider `O=C(NCCO)c1cccc(-c2cc(Nc3ccc(OC(F)(F)F)cc3)ncn2)c1`, for which, in assay [1], the activation was 1.79%. In addition, the Potency result in assay [2] and in assay [3] was “inactive” each time.

For `Cc1cc(NC(=O)c2cccc(NC(=O)/C=C/CN(C)C)c2)ccc1Nc1nccc(-c2cccnc2)n1`, the Potency in assay [1] is 26.9 µM (active). Moreover, the Potency result in assay [2] and in assay [3] was “inactive” each time.
